Measured values published in PubChem BioAssay AID1509 (The Scripps Research Institute Molecular Screening Center, 2009).
Out of some 220,000 compounds screened, about 770 (0.35%) were called active. The full list was thinned out, with actives kept by preference. Values without a mark were called inactive. No stated cut-off is given here; in the data, active means activation above about 11%; inactive means the rest.

Each compound was assayed against Sphingosine 1-phosphate receptor 4 (Homo sapiens) (UniProt O95977) (assay: S1P4 receptor agonists, primary screen, cell-based (AID 1509;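 further: 0% = DMSO vehicle and 100% = reference agonist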)). Conditions: S1P4-expressing cell line, agonist reporter assay; at 4.98 µM; active compounds read high.
Sphingosine 1-phosphate receptor 4 (Homo sapiens), sequence (O95977 whole entry, looked up): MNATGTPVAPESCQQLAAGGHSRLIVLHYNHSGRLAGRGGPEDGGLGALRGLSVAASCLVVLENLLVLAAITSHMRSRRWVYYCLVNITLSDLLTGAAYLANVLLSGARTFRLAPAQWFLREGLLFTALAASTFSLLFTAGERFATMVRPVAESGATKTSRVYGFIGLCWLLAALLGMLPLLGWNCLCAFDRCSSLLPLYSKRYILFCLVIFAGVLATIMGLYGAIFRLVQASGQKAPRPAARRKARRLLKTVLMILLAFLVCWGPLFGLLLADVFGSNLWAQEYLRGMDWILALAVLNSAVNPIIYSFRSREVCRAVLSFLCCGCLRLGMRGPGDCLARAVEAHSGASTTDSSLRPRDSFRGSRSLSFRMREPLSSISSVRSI

Row | Compound | activation
1 | N#C/C=C(/c1ccc(F)cc1)N1CCOCC1 | -1.05%
2 | C=CCOc1c(CNn2cn[nH]c2=S)cccc1OC | 0.93%
3 | COc1ccccc1C(c1nnnn1C(C)(C)C)N1CCN(Cc2ccccc2)CC1 (stereo not drawn) | -1.97%
4 | O=C(NNC(=O)C1C2CCC(C2)C1C(=O)O)c1ccc(Cl)cc1 (stereo not drawn) | 1.68%
5 | COc1ccccc1CNC(=O)CCn1c(=O)sc2ccccc21 | -0.92%
6 | CCCC(c1nnnn1C(C)(C)C)N1CCN(Cc2ccccc2)CC1 (stereo not drawn) | 0.72%
7 | O=C(NNS(=O)(=O)c1ccccc1)c1cnn(-c2ccc(Cl)cc2)c1C(F)(F)F | 1.09%
8 | COc1ccc(-c2ccc(CCC(=O)O)n2NC(=O)c2ccc(C(C)(C)C)cc2)cc1 | -0.13%
9 | CC(=O)c1cccc(NC(=O)Nc2ccc(C)cc2)c1 | -3.97%
10 | CC(C)(C)n1cnnc1Sc1ccc([N+](=O)[O-])cn1 | -0.36%
11 | COc1ccc(C(C(=O)NC(C)(C)C)N(C(=O)Cn2nnc3ccccc32)c2ccc(C(C)=O)cc2)cc1O (stereo not drawn) | 0.1%
12 | O=C1CCCc2nn(-c3ccccc3)nc21 | -2.78%
13 | O=C(CC1C(=O)NCCN1CC(c1ccccc1)c1ccccc1)NCCc1cn[nH]c1 (stereo not drawn) | -1.81%
14 | CCc1ccc(-n2c(=S)sc3c(=O)n(-c4ccccc4OC)c(=S)[nH]c32)cc1 | 1.93%
15 | Cc1ccc(N/C(N)=N/c2nc(C(F)(F)F)cc(C(F)(F)F)n2)cc1 | 2.06%
16 | O=C(CSc1nnc(Nc2ccccc2)s1)Nc1cccnc1Cl | 62.7% (active)
17 | CCN(CC)S(=O)(=O)c1cccc(-c2n[nH]c(=S)n2/N=C/c2ccc(C(=O)OC)cc2)c1 | 0.89%
18 | CC(C)(C)C(=O)NCCCNc1ccc([N+](=O)[O-])cc1 | 0.65%
19 | O=C(COC(=O)c1ccccc1SCC(=O)NC1CCCCC1)NC1CCCCC1 | 0.41%
20 | CCc1ccc(Nc2nnc(SCC(=O)c3ccc4c(c3)NC(=O)CO4)s2)cc1 | 1.5%
21 | CC1CCCC(NC(=O)c2cccc(N3CCCC3=O)c2)C1C (stereo not drawn) | -1.52%
22 | O=[N+]([O-])c1ccc(F)cc1Oc1nc(-c2cccnc2)nc2ccccc12 | 0.24%
23 | Cc1noc(C)c1COC(=O)COc1ccc(-c2ccccc2)cc1 | 36% (active)
24 | O=C(CCCn1c(SCC(=O)c2ccccc2)nc2ccccc2c1=O)NCC1CCCO1 (stereo not drawn) | 0.54%

Row | Compound | activation
25 | O=C(Nc1ccc(N2CCOCC2)cc1)c1ccc2c(c1)OCO2 | 1.77%
26 | CCN(CC)CCCSc1nc2ccccc2s1 | -1.06%
27 | O=C(NCc1ccccc1)C1CCCN(c2nc3ccsc3c(=O)s2)C1 (stereo not drawn) | 2.93%
28 | CCC(=O)/C(=C(/O)c1ccccc1)c1nc2ccccc2[nH]1 | 12.3% (active)
29 | O=[N+]([O-])c1cccc(Nc2c3ccccc3nc3ccccc23)c1 | 13.1% (active)
30 | CCOC(=O)CC(NC(=O)C1c2ccccc2Oc2ccccc21)c1ccc(C)cc1 (stereo not drawn) | -0.87%
31 | COc1ccc(S(=O)(=O)NC(C)C)cc1C(=O)NC1CCCCC1 | 1.54%
32 | Cc1ccc2c(c1)c1ncn(Cc3ccc(F)cc3)c(=O)c1n2C | 0.67%
33 | O=S(=O)(Nc1ccc(Cl)cn1)c1cnc(Cl)c(Br)c1 | 0.57%
34 | CCC(C)NC(=O)C1c2ccccc2Oc2ccccc21 (stereo not drawn) | 15.7% (active)
35 | Fc1ccc(Nc2nnns2)cc1 | 1.1%
36 | Cc1ccc(NC(=O)Nc2ccccc2)c(Br)c1 | 19.4% (active)
37 | CCOC(=O)N1CCN(c2c(NCCN3CCN(c4ccccc4F)CC3)c(=O)c2=O)CC1 | 1.24%
38 | CCOC(=O)NNC(=O)c1ccc(Cl)cc1 | -0.78%
39 | CSc1nc2nc3c(c(=O)n2[nH]1)CCC3 | -0.27%
40 | Cc1c(NC(=O)Nc2ccccc2)cccc1[N+](=O)[O-] | 1.03%
41 | CCOC(=O)/C(C#N)=C/c1ccc(OCC(=O)Nc2ccccc2)c(OC)c1 | -0.12%
42 | CC(C)(C)c1ccc(/C=C2\Oc3c(ccc(O)c3CN3CCN(CCO)CC3)C2=O)cc1 | 0.44%
43 | COC(=O)C1=C(C)N(C)C(=O)NC1c1ccc([N+](=O)[O-])o1 (stereo not drawn) | 0.41%
44 | CC(=O)N1CCC(N(C(=O)Nc2ccc(Cl)cc2)C(C)C)CC1 | -0.35%
45 | NC(=O)COC(=O)c1sc2cc(F)ccc2c1Cl | 0.19%
46 | C/C(CCC(=O)OC[C@H]1O[C@H](C#Cc2ccccc2)C=C[C@@H]1Oc1ccc(C)cc1)=N\OC[C@@H](O)[C@H]1O[C@@H]2OC(C)(C)O[C@@H]2[C@H]1O | 0.09%
47 | COc1cccc2c1CCC(NC(C)=O)C2=O (stereo not drawn) | 1.12%
48 | O=C(CCCn1c(SCC(=O)c2ccc(F)cc2)nc2ccccc2c1=O)NCc1ccco1 | 30.4% (active)
